# From PubChem BioAssay (Tox21)
# Results filed as inconclusive are left out. Entries that show only a call come without a potency. Activity calls are given as the source filed them. Calls come from the whole dose curve; as a rule, active = well fitted inhibition curve with a large enough effect in the repeat runs; inconclusive = weak or mixed curves, or effect the other way; inactive = no such curve, though single readings can be large or run the other way.
# Molecular target: Androgen receptor (Homo sapiens) (UniProt P10275)
# Sequence (P10275 whole entry, looked up): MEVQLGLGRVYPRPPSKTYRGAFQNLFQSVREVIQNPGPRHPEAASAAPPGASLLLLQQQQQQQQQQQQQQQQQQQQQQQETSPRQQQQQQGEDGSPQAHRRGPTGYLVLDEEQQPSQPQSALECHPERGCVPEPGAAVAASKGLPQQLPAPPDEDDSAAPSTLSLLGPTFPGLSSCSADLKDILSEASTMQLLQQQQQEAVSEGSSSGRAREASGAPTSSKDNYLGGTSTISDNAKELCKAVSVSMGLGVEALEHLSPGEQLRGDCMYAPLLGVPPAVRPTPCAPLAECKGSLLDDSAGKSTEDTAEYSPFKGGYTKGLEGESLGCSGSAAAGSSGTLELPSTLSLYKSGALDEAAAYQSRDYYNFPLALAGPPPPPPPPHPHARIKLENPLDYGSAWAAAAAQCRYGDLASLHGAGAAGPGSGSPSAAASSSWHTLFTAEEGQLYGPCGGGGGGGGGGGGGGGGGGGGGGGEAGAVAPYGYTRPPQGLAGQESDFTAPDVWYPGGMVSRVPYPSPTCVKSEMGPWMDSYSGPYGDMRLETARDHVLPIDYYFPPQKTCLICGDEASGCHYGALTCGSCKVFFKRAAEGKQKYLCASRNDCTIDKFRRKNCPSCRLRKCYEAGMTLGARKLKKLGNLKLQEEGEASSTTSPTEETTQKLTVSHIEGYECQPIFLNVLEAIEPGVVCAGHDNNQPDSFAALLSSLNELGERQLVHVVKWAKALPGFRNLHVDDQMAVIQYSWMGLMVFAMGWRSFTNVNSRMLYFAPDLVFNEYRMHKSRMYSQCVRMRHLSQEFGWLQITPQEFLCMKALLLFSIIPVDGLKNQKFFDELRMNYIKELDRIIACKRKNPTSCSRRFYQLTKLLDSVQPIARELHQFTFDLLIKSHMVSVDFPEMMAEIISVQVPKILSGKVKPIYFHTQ
# Assay: qHTS assay to identify small molecule antagonists of the androgen receptor (AR) signaling pathway using the MDA cell line (AID 743042; note: nearly all actives have a fitted effect of over 55% in size)
# Details: MDA-kb2 AR-luc, MMTV luciferase, R1881 antagonist, 16 h; series mostly up to 70.3 µM
# In short: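 MDA-kb2 breast carcinoma cells carrying MMTV-luciferase (AR/GR responsive) were co-treated with compounds and the agonist R1881 for 16 h at 37C. Inhibition read as ONE-Glo luminescence; CellTiter-Fluor fluorescence measured in parallel for cytotoxicity.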
row,SMILES,Potency
1,O=C(NCNC(=O)NC1C(=O)NC(=O)N1CO)NC1C(=O)NC(=O)N1CO (stereo not given),inactive
2,O=C(N[C@H]1CN2CCC1CC2)c1ccc2c(c1)OCCO2,inactive
3,N#CC(C#N)=Cc1ccc(O)c(O)c1,inactive
4,NP(N)(=O)NC(=O)c1ccc(F)cc1,inactive
5,FC(F)OC(F)(F)C(F)Cl (stereo not given),inactive
6,ClCc1ccccc1Cl,inactive
7,Cc1cnc(C2=NC(C)(C(C)C)C(=O)N2)c(C(=O)O)c1 (stereo not given),inactive
8,CC1(C)[C@H](C(=O)O[C@H](C#N)c2cccc(Oc3ccccc3)c2)[C@@H]1C=C(Br)Br,inactive
9,Clc1ccc2ccccc2c1,inactive
10,Nc1c(Br)cc(Br)c2c1C(=O)c1ccccc1C2=O,inactive
